Sampled rows, rich in hits. Any-hit rate of the full collection: about 3.4%.
PLC-gamma1 inh – PLC-gamma1 (human) inhibition, primary screen; P19174; purified PLC-gamma1, fluorogenic substrate, fluorescence; inhibition, % at 12.2 µM; 0.84% of 370,000 active; in the data active = inhibition above about 9.5%
ADAM17 inh – ADAM17 inhibition, QFRET primary screen; P78536; recombinant ADAM17, EDANS/DABCYL FRET peptide cleavage; inhibition, % at 6.95 µM; 0.83% of 370,000 active;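 active = inhibition above the mean of compounds lying between control limits plus 3 SD, set per campaign, cut at about 8.5% in these data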;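 note: 0% = DMSO-only wells as the low control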
ADAM10 inh – ADAM10 inhibition, QFRET primary screen; O14672; recombinant ADAM10, EDANS/DABCYL FRET peptide cleavage, 3 h; inhibition, % at 7 µM; 0.62% of 370,000 active; AID 720582;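 active = inhibition above a per-campaign cutoff equal to the mean of compounds falling between control-based bounds plus 3 SD, cut at about 20% in these data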;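 note: 0% = DMSO wells while the 100% control is not disclosed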
PLCb3 inh – PLC-beta3 (human) inhibition, primary screen; Purified PLC-beta3, fluorogenic substrate, fluorescence; inhibition, % at 12.2 µM; 0.18% of 370,000 active; Q01970; in the data active = inhibition above about 11%;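 note: 0% = median of compound wells on plate and 100% = full blocker control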
HGIII-sPLA2 inh – Inhibits HGIII-sPLA2 liposome hydrolysis, primary screen | 0.56% of 370,000 active | inhibition, % at 12.2 µM | Q9NZ20 | AID 743126 | QFRET BODIPY PC-A2 liposome hydrolysis, fluorescence;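 active = inhibition above mean plus 3 SD of compounds lying within the high and low control bounds, cut at about 19% in these data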;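 note: 0% = median of test compound wells and 100% = no enzyme DMSO wells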
Target sequence (Q9NZ20 whole entry, looked up): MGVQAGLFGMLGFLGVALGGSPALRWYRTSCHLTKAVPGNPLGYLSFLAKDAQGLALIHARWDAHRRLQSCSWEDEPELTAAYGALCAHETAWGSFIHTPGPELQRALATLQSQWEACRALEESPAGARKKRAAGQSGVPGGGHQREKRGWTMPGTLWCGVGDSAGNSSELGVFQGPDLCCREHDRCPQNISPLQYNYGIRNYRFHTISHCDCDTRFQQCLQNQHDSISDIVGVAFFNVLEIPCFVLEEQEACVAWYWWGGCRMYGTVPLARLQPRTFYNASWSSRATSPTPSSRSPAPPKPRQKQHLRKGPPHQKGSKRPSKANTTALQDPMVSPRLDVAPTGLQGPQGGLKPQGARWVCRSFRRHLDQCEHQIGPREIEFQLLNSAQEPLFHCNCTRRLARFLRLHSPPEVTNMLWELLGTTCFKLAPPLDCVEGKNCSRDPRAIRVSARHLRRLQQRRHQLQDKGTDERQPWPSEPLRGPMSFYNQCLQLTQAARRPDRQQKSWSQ
proKLK7 act – activators of human kallikrein-7 zymogen. P49862. purified proKLK7, EDANS-DABCYL substrate fluorescence; 100% is mature enzyme control, 0% vehicle. activation, % at 7 µM. 0.9% of 370,000 active. AID 652039;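 active = activation above the mean of all tested compounds plus 3 SD, computed per campaign excluding outliers beyond control limits, cut at about 13% in these data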
KLK7 act conf – confirmation of human kallikrein-7 zymogen activators; shares compounds with proKLK7 act; purified proKLK7, EDANS-DABCYL substrate fluorescence; scaled: vehicle 0, mature enzyme 100; activation, % at 7 µM; 68% of 3,200 active;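 active = activation, as change over the incubation, above the mean of all tested compounds plus 3 SD, cut at about 13% in these data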
EDANS-DABCYL int – fluorescence interference counter-screen for KLK7 activators | shares compounds with proKLK7 act | EDANS-DABCYL substrate fluorescence interference, no enzyme, 4 h; solvent 0%, active enzyme control 100% | activation, % at 7 µM | 80% of 3,200 active;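 active = activation above the all-compound mean plus 3 SD, ignoring values outside control-based bounds, cut at about 4.8% in these data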;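 note: value is the 4 h activation minus the activation read at time zero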
Starred values were filed as active, the others as inactive.

For O=c1c(-c2ccccc2)n[nH]c2ccccc12 the results were PLC-gamma1 inh 0.8, ADAM17 inh -9.1, ADAM10 inh -18.5, PLCb3 inh -0.7, HGIII-sPLA2 inh 0.4 and proKLK7 act 0.2.
Screening NS(=O)(=O)c1ccc(CCNCc2cccnc2)cc1 returned PLC-gamma1 inh -3.1, ADAM17 inh 0.2, ADAM10 inh 3.5, PLCb3 inh -4.7, HGIII-sPLA2 inh -3.1 and proKLK7 act -0.1.
COCCCn1c(=NC(=O)c2ccncc2)c(C#N)cc2c(=O)n3cccc(C)c3nc21 was read as PLC-gamma1 inh -269.2, ADAM17 inh inactive, ADAM10 inh inactive, PLCb3 inh -369.5, HGIII-sPLA2 inh 4.9, proKLK7 act 14.7*, KLK7 act conf 30.3* and EDANS-DABCYL int 46.7*.
`CC(=O)c1cc(Cl)ccc1OC(=O)c1ccco1` gave PLC-gamma1 inh 0.5, ADAM17 inh -6.9, ADAM10 inh 3.5, PLCb3 inh -0.3, HGIII-sPLA2 inh -6.4 and proKLK7 act -0.3.
Screening CCOc1ccc(/C(O)=C2/C(=O)C(=O)N(c3ccccn3)C2c2ccc(C)cc2)c(C)c1 (stereo not drawn) returned PLC-gamma1 inh -19.9, ADAM17 inh -2.4, ADAM10 inh -0.3, PLCb3 inh -21.9, HGIII-sPLA2 inh -18.0, proKLK7 act 17.0*, KLK7 act conf 32.3* and EDANS-DABCYL int 32.1*.
C[C@@H]1COc2cccc(NCCCN3CCOCC3)c2S(=O)(=O)N1 was read as PLC-gamma1 inh 2.6, ADAM17 inh -3.4, ADAM10 inh -6.6, PLCb3 inh 0.1, HGIII-sPLA2 inh -1.0 and proKLK7 act -0.1.
`CCOc1ccc(OCCC(=O)NNC(=O)c2cc(OC)c(OC)c(OC)c2)cc1` gave PLC-gamma1 inh 0.9, ADAM17 inh -22.9, ADAM10 inh -9.5, PLCb3 inh -5.7, HGIII-sPLA2 inh 0.3 and proKLK7 act 0.4.
For Cc1ccc(C)c(N(CC(=O)Nc2ccc(-c3nc4ccc(C)cc4s3)cc2)S(C)(=O)=O)c1 the results were PLC-gamma1 inh -7.2, ADAM17 inh -16.4, ADAM10 inh -65.5, PLCb3 inh -8.7, HGIII-sPLA2 inh 3.6, proKLK7 act 19.5*, KLK7 act conf -8.4 and EDANS-DABCYL int -19.5.
For CCCCCn1c(=NC(=O)c2ccco2)c(C(=O)OCC)cc2c(=O)n3ccccc3nc21 the results were PLC-gamma1 inh -256.6, ADAM17 inh inactive, ADAM10 inh inactive, PLCb3 inh -349.1, HGIII-sPLA2 inh -7.0, proKLK7 act 23.7*, KLK7 act conf 32.6* and EDANS-DABCYL int 38.0*.
For CCOc1ccccc1C1NC(=O)c2ccccc2N1 (stereo not drawn) the results were PLC-gamma1 inh -435.4, ADAM17 inh -404.2, ADAM10 inh inactive, PLCb3 inh inactive, HGIII-sPLA2 inh -0.3, proKLK7 act 13.2*, KLK7 act conf 12.6* and EDANS-DABCYL int 11.9*.
CCc1ccc(C(=O)NCc2ccc(Cl)cc2Cl)cc1 was read as PLC-gamma1 inh 8.1, ADAM17 inh 4.6, ADAM10 inh 6.4, PLCb3 inh 6.2, HGIII-sPLA2 inh -2.0 and proKLK7 act 0.2.
For CCC1CCCCN1C(=O)CSc1nc(N)cc(N)n1 (stereo not drawn) the results were PLC-gamma1 inh -1.0, ADAM17 inh 1.2, ADAM10 inh -3.1, PLCb3 inh -2.2, HGIII-sPLA2 inh 3.3 and proKLK7 act -0.1.
CCn1c(=N)c(C(=O)NC)cc2c(=O)n3cccc(C)c3nc21 was read as PLC-gamma1 inh inactive, ADAM17 inh inactive, ADAM10 inh inactive, PLCb3 inh inactive, HGIII-sPLA2 inh 9.7, proKLK7 act 75.6*, KLK7 act conf 67.3* and EDANS-DABCYL int 72.9*.
`CCOC(=O)C1=CCN(S(=O)(=O)c2ccccc2Br)C1c1ccc(Cl)c(Cl)c1` (stereo not drawn) gave PLC-gamma1 inh 4.0, ADAM17 inh 1.4, ADAM10 inh -5.8, PLCb3 inh -1.8, HGIII-sPLA2 inh -9.4 and proKLK7 act 0.3.
Screening COCC(=O)N1CCC(Oc2ccc(C(=O)N(C)Cc3nccs3)cc2)CC1 returned PLC-gamma1 inh -0.8, ADAM17 inh -2.3, ADAM10 inh 2.9, PLCb3 inh -4.9, HGIII-sPLA2 inh -1.8 and proKLK7 act -0.3.
`Cc1cc(C)c2c(N)c3ccccc3nc2n1` gave PLC-gamma1 inh inactive, ADAM17 inh inactive, ADAM10 inh inactive, PLCb3 inh inactive, HGIII-sPLA2 inh 9.0, proKLK7 act 15.7*, KLK7 act conf 69.5* and EDANS-DABCYL int 76.5*.
For Cc1ccc(C(=O)N2CCN(c3ccc([N+](=O)[O-])c(NCc4ccco4)c3)CC2)cc1 the results were PLC-gamma1 inh 9.0, ADAM17 inh 6.8, ADAM10 inh 16.7, PLCb3 inh 3.3, HGIII-sPLA2 inh -1.0 and proKLK7 act 0.4.
Screening COc1ccc2c(c1OC)C(=O)OC2CC(=O)c1ccc2c(c1)OCO2 (stereo not drawn) returned PLC-gamma1 inh -20.5, ADAM17 inh 2.0, ADAM10 inh 1.7, PLCb3 inh -29.9, HGIII-sPLA2 inh 3.9, proKLK7 act 17.7*, KLK7 act conf 11.6 and EDANS-DABCYL int 11.6*.
`COC(=O)Cc1c(C)c2ccc(O)c(CN3CCCC(C)C3)c2oc1=O` (stereo not drawn) gave PLC-gamma1 inh inactive, ADAM17 inh inactive, ADAM10 inh inactive, PLCb3 inh inactive, HGIII-sPLA2 inh 0.9, proKLK7 act 52.6*, KLK7 act conf 76.1* and EDANS-DABCYL int 74.6*.
For Cc1ccc2nc(-c3ccc(NC(=O)CSc4nnc(-c5ccccc5)n4Cc4ccco4)cc3)sc2c1 the results were PLC-gamma1 inh -42.4, ADAM17 inh -57.1, ADAM10 inh -185.7, PLCb3 inh -74.5, HGIII-sPLA2 inh -16.3, proKLK7 act 127.7*, KLK7 act conf 297.2* and EDANS-DABCYL int 333.1*.
`CCOCCCn1c(=NC(=O)c2cccs2)c(C#N)cc2c(=O)n3ccccc3nc21` gave PLC-gamma1 inh inactive, ADAM17 inh inactive, ADAM10 inh inactive, PLCb3 inh inactive, HGIII-sPLA2 inh -0.3, proKLK7 act 53.1*, KLK7 act conf -432.5 and EDANS-DABCYL int -326.4.
Screening Cc1cc(-c2nc3ncccc3o2)ccc1N returned PLC-gamma1 inh inactive, ADAM17 inh inactive, ADAM10 inh inactive, PLCb3 inh inactive, HGIII-sPLA2 inh 4.7, proKLK7 act 40.2*, KLK7 act conf 66.9* and EDANS-DABCYL int 67.3*.
CC(=O)Oc1ccccc1-c1nc(/C=C/c2ccccc2)no1 was read as PLC-gamma1 inh 3.2, ADAM17 inh 1.2, ADAM10 inh -1.3, PLCb3 inh 0.6, HGIII-sPLA2 inh 0.9 and proKLK7 act -0.1.
